Results on 33 compounds are retold here after ChEMBL document CHEMBL1961873, “Compounds: GSK PKIS; Assays: Nanosyn kinase panel” (2012).
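Further: reported figure is a mean inhibition value against PRKG2.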

The assay deals with T1, cGMP-dependent protein kinase 2 (Homo sapiens) (UniProt Q13237).
T1 sequence (whole entry): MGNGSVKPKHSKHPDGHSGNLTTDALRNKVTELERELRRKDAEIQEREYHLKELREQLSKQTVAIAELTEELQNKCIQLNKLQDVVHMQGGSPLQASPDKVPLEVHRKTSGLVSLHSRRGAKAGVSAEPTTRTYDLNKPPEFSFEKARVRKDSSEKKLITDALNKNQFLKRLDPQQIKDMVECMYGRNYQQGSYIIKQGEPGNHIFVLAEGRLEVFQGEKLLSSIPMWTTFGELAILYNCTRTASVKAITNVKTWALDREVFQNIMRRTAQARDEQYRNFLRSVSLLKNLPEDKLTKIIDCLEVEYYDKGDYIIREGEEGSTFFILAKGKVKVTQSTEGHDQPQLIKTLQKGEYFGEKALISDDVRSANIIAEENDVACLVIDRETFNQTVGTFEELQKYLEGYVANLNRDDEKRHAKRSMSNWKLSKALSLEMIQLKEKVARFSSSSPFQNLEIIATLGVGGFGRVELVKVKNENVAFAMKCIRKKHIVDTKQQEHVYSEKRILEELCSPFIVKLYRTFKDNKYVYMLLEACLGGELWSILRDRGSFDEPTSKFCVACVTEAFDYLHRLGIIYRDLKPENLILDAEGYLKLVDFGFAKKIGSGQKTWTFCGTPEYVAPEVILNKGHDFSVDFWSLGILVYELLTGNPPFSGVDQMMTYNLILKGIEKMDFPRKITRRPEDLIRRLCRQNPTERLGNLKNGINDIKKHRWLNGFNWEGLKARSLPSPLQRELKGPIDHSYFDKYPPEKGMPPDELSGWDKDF
Particulars: at 0.1 µM.
The term inhibition denotes the drop in the measured response relative to a control, in per cent. For `CS(=O)(=O)CCNCc1nc(-c2ccc3ncnc(Nc4ccc(OCc5cccc(C(F)(F)F)c5)cc4)c3c2)cs1`, the inhibition is 0.51%.

Take `Nc1nccc(-c2c(-c3ccc(F)cc3)ncn2CCCN2CCOCC2)n1`: the inhibition came out at 2.72%.

For `NS(=O)(=O)c1ccc(Nc2cc(-c3cccc(O)c3)n[nH]2)cc1`, the inhibition amounted to 3.66%.

On to `NS(=O)(=O)c1cccc(Nc2cc(-c3ccc(F)cc3)n[nH]2)c1`, for which the inhibition was 4.45%.

With `Cc1ccc2c(-c3ccnc(Nc4ccc5c(c4)OCCO5)n3)c(-c3ccc(C(F)(F)F)cc3)nn2n1`, the inhibition amounted to 2.95%.

Take `Cc1cc(O)cc(C)c1/C=C/c1cncc(C(=O)N(C)C)c1`: the inhibition came to 1.74%.

Turning to `CN(C)c1cc2c(Nc3ccc4c(cnn4Cc4ccccc4)c3)ncnc2cn1`, the inhibition is 2.57%.

Consider `COC(=O)c1ccc2c(c1)C(=Cc1cc(Br)c(O)c(Br)c1)C(=O)N2`, for which the inhibition was found to be 1.59%.

Take `Nc1nccc(-c2c(-c3ccc(F)cc3)nn3cc(C(F)(F)F)ccc23)n1`: the inhibition is -0.17%.

As for `COc1cccc(-n2nc(C)c3c(N/N=C(\C)c4ccncc4)ncnc32)c1`, the inhibition was 0.35%.

In the case of `Cc1cc(Cl)cc2c1NC(=O)C2=NNc1ccc(S(N)(=O)=O)cc1`, the inhibition was determined as 2.01%.

On to `Cc1ccc(O)cc1Nc1ccnc2ccc(S(C)(=O)=O)cc12`, for which the inhibition came out at 1.71%.

For the compound `COc1cccc(-n2ncc3c(N/N=C/c4ccc(S(C)(=O)=O)cc4)ncnc32)c1`, the inhibition amounted to 1.59%.

For the compound `NS(=O)(=O)c1ccc(-c2cc3ccncc3cc2OCc2ccccc2)cc1`, the inhibition came out at 1.8%.

`Cc1ccc2c(c1)/C(=N/Nc1ccc(S(N)(=O)=O)cc1)C(=O)N2`: the inhibition was 0.36%.

Consider `CCCN1CCCC(c2ccc(Nc3nc(Nc4cc(F)ccc4C(N)=O)c4cc[nH]c4n3)c(OC)c2)C1` (stereo not drawn), for which the inhibition is 4.78%.

As for `COC(=O)c1cncc(/C=C/c2c(C)cc(O)cc2C)c1`, the inhibition was determined as 1.54%.

In the case of `Cc1ccc(Nc2ccnc(Nc3cccc(C(N)=O)c3)n2)cc1O`, the inhibition is 2.93%.

For the compound `Nc1ccc(C#Cc2cncnc2Nc2ccc(OCc3cccc(F)c3)c(Cl)c2)cc1`, the inhibition was found to be 2.28%.

For `CN(C)C(=O)O[C@@H]1CN[C@@H](C#Cc2cc3ncnc(Nc4ccc(OCc5cccc(F)c5)c(Cl)c4)c3s2)C1`, the inhibition is 0.46%.

`NS(=O)(=O)c1ccc(N/N=C2\C(=O)Nc3ccc(Cl)cc32)cc1`: the inhibition stood at 3.85%.

Take `Cc1nc(-c2ccccc2)n2nc(NCCCN3CCOCC3)ncc12`: the inhibition was 1.49%.

As to `CCOc1nccc2c1nc(-c1nonc1N)n2CC`, the inhibition is 8.5%.

As for `O=S(=O)(CCOCc1ccc(-c2ccc3ncnc(Nc4ccc(OCc5cccc(F)c5)c(Cl)c4)c3c2)o1)c1ccccc1`, the inhibition amounted to 1.18%.

On to `NC(=O)c1cccc(Nc2nccc(Nc3cccc(F)c3)n2)c1`, for which the inhibition was 0.77%.

For `C[C@@H](Oc1cc(-n2cnc3ccc(OCC4CCN(C)CC4)cc32)sc1C(N)=O)c1ccccc1C(F)(F)F`, the inhibition is -1.61%.

With `FC(F)(F)c1ccc(-c2nn3ncccc3c2-c2ccnc(Nc3ccc4c(c3)OCCO4)n2)cc1`, the inhibition was 3.41%.

`Cc1cc(-c2ccccn2)cc(C)c1/C=C/c1cncc(-c2nn[nH]n2)c1`: the inhibition is 2.46%.

Consider `COc1ccc2ncnc(Nc3ccc(OCc4ccccc4)cc3)c2c1`, for which the inhibition came out at 0.94%.

Turning to `CN(C)CCCn1c(-c2nonc2N)nc2cnccc21`, the inhibition is 2.51%.

With `[O-][S+]1CCN(Cc2ccc(-c3ccc4ncnc(Nc5ccc(OCc6ccccc6)c(Cl)c5)c4c3)o2)CC1`, the inhibition came out at 0.97%.

Consider `OCc1ccc(-c2nc(-c3ccccn3)c(-c3ccc4c(c3)OCO4)[nH]2)cc1`, for which the inhibition amounted to 2.69%.

Regarding `COc1cc(Nc2nccc(-c3cnn4ncccc34)n2)cc(OC)c1`, the inhibition was determined as 3.45%.
